PubChem BioAssay (NCATS)
Inconclusive results are not listed. Calls of active or inactive are those of the source. Unless noted, calls come from the whole dose curve; as a rule, active = well fitted curve in the direction sought with a large enough effect; inconclusive = small, poorly fitted or top-dose-only effect, or another doubt; inactive = no such curve, though single readings can be large; an effect the other way counts as inactive or inconclusive.

Legend:
[1] = molecular target: Nuclear receptor subfamily 1 group I member 3 (Homo sapiens) (UniProt Q14994); test: Primary qHTS for agonist of constitutive androstane receptor (CAR) against the NCATS DSHEA and TCM libraries (AID 1794839); note: potency is the fitted concentration of half-maximal effect
Sequence of Nuclear receptor subfamily 1 group I member 3 (Homo sapiens) (Q14994 whole entry, looked up): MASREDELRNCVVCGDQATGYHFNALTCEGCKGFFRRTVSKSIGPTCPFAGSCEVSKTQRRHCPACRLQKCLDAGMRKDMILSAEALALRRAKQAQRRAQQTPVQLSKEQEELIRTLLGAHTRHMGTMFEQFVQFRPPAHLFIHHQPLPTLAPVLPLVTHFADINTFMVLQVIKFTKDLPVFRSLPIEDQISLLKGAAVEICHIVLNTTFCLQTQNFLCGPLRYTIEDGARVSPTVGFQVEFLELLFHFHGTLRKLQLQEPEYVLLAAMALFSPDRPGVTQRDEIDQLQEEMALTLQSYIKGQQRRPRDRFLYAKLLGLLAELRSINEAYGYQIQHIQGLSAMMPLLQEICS
Summary of the method: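 Luminescence from ONE-Glo luciferase was the agonist read-out in HepG2-CYP2B6-hCAR cells exposed 24 h to test substances. Wells also held the CAR antagonist PK11195 at 0.75 µM final. Viability was by CellTiter-Fluor fluorescence.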

[2] = HepG2 viability counterscreen (readout 2: ATP content) against the NCATS DSHEA and TCM libraries (AID 1794840); note: 0% is about no effect
Summary of the method: (§1)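 1,000 HepG2 cells/well, 4 h attach; compounds ~24 h, 37C/5% CO2. Readout 1: GF-AFC 25 uM final, 30 min, fluorescence 380/510 nm. Readout 2: CellTiter-Glo, 30 min RT, luminescence.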

[3] = HepG2 viability counterscreen (readout 1: protease activity) against the NCATS DSHEA and TCM libraries (AID 1794841);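 note: cells exposed to compounds for about 24 h before the protease read; 0% is about no effect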
Summary of the method: as §1

[4] = molecular target: Glutathione peroxidase 1 (Homo sapiens) (UniProt P07203); test: Primary qHTS Assay for Inhibitors of Recombinant Selenoprotein Glutathione Peroxidase 1 (GPX1) (AID 1845191); note: nearly all actives have a fitted effect of over 65% in size
Sequence of Glutathione peroxidase 1 (Homo sapiens) (P07203 whole entry, looked up): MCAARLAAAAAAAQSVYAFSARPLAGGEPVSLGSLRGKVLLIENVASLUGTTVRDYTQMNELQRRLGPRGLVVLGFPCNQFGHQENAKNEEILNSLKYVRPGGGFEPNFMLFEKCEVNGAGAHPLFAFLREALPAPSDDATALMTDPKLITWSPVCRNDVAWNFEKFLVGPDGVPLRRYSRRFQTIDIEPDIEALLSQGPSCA
Summary of the method: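 10 nM GPX1 + cpd, 30 min RT; start w/ 1 mM GSH, 0.5 mM cumene hydroperoxide, 0.5 mM NADPH, 100 nM GR, 0.01% BSA; buffer 50 mM Tris-HCl pH 7.5, 2 mM EDTA, 150 mM NaCl; Fl 340/450, 0 & 15 min.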

[5] = molecular target: Phospholipid hydroperoxide glutathione peroxidase GPX4 (Homo sapiens) (UniProt P36969); test: Primary qHTS Assay for Inhibitors of Recombinant Selenoprotein Glutathione Peroxidase 4 (GPX4) (AID 1845192); note: nearly all actives have a fitted effect of over 65% in size
Sequence of Phospholipid hydroperoxide glutathione peroxidase GPX4 (Homo sapiens) (P36969 whole entry, looked up): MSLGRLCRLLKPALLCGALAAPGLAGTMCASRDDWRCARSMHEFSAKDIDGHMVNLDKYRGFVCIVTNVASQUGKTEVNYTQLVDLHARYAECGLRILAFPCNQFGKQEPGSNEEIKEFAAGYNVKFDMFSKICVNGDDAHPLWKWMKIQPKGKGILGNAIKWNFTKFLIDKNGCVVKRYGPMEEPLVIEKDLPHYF
Summary of the method: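 NADPH consumption, followed by fluorescence at 340/450 nm between 0 and 15 min, reports GPX4 activity via coupled glutathione reductase (100 nM). Enzyme 200 nM was pre-exposed to compound 30 min; 0.5 mM cumene hydroperoxide and 1 mM GSH served as substrates.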

[6] = molecular target: Luciferin 4-monooxygenase (Photinus pyralis) (UniProt P08659); test: Primary firefly luciferase (FLuc) qHTS assay for identification of artifact compounds. (AID 1845220); conditions: outcome: dose series up to 54.1 µM; note: nearly all actives have a fitted effect of over 60% in size
Summary of the method: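 FLuc 10 nM; luciferin 10 uM; ATP 10 uM; Tris-acetate pH 7.6, Mg-acetate 10 mM; 15 min RT preincubation; 5 min reaction; luminescence.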

[7] = molecular target: Cytochrome P450 2C19 (Homo sapiens) (UniProt P33261); test: qHTS for inhibitors of CYP2C19 against the NCATS DSHEA and TCM libraries (AID 1919974);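 note: luminescence from luciferin released by CYP2C19 oxidation of a pro-luciferin substrate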; note: potency is the fitted concentration of half-maximal effect
Sequence of Cytochrome P450 2C19 (Homo sapiens) (P33261 whole entry, looked up): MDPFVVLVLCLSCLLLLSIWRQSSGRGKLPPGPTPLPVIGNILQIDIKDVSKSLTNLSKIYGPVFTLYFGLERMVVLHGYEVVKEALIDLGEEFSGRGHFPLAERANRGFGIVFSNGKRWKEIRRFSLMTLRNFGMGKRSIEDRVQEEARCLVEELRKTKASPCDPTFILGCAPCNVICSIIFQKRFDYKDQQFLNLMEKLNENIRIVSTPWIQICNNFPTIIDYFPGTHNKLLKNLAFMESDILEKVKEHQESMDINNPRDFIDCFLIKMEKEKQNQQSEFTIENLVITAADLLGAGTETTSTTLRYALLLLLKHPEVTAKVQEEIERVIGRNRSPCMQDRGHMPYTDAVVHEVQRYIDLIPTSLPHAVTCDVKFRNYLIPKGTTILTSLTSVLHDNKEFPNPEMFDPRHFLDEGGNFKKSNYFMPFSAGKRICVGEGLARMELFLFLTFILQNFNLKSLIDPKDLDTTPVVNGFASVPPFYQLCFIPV
Summary of the method: (§2)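 Luminescent P450-Glo readout. Enzyme plus pro-luciferin substrate in manufacturer buffer (typically 100 mM KPO4); 15 min RT preincubation; 1x NADPH regenerating system, 30-45 min RT in the dark; detection reagent 30 min.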

[8] = KB-3-1 P-gp reporter qHTS against the NCATS DSHEA and TCM libraries (AID 1919975); note: 0% is about no effect
Summary of the method: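 CellTiter-Glo luminescence viability readout; KB-3-1 parental cells, 500/well, attached ~4 h, then compound for ~72 h, 37C, 5% CO2. Bortezomib intraplate control.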

[9] = molecular target: Cytochrome P450 1A2 (Homo sapiens) (UniProt P05177); test: qHTS for inhibitors of CYPIA2 against the NCATS DSHEA and TCM libraries (AID 1919976);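 note: light from luciferin formed by CYP1A2 from a pro-luciferin substrate; series mostly up to about 37 µM; % is set by controls: 0 for no effect and ±100 for the full control effect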
Sequence of Cytochrome P450 1A2 (Homo sapiens) (P05177 whole entry, looked up): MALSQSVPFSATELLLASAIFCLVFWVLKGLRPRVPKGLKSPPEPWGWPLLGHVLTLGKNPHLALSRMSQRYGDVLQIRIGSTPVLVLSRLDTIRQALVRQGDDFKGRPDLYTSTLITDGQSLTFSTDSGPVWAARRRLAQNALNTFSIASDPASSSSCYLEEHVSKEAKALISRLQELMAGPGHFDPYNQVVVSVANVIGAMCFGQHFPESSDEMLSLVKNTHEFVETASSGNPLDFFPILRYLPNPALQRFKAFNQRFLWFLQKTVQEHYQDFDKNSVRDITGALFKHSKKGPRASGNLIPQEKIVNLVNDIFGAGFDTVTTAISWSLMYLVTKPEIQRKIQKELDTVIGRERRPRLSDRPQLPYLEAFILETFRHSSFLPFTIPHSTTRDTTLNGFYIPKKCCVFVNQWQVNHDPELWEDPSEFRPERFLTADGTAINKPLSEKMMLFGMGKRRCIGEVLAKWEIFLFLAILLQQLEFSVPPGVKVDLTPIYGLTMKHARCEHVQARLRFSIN
Summary of the method: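 Human CYP1A2 with its pro-luciferin substrate in supplier buffer (typically 100 mM KPO4) was pre-incubated with compounds 15 min at RT. Reaction was started with 1x NADPH regeneration solution and run 30-45 min at RT in the dark, then luminescence was read after P450-Glo detection reagent (30 min RT).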

[10] = qHTS Counterscreen for compound interference against the NCATS DSHEA and TCM libraries (AID 1919978); conditions: firefly luciferase detection reagent interference, luminescence;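 note: compounds preincubated with 1 µM D-luciferin or buffer before detection reagent; % of control where 0% means no effect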
Summary of the method: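 Luminescence counterscreen for detection-kit interference: compounds at 19.5 nM–39.8 uM final, 15 min RT with 1 uM D-luciferin or buffer only; detection reagent added, 30 min RT, then read.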

[11] = Dual reporter qHTS for agonist of Pregnane X Receptor (hPXR) against the NCATS DSHEA and TCM libraries: Fluorescence readout (AID 1920058); note: 0% is about no effect
Summary of the method: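 hPXR-Luc HepG2 cells (2000/well) in phenol red-free medium with charcoal-stripped FBS attached for 5 h, then were exposed to compounds for about 24 h at 37 °C. Viability was read by CellTiter-Fluor fluorescence (Ex/Em 405/540 nm) after 1 h.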

[12] = molecular target: Nuclear receptor subfamily 1 group I member 2 (Homo sapiens) (UniProt O75469); test: Dual reporter qHTS for antagonist of Pregnane X Receptor (hPXR) against the NCATS DSHEA and TCM libraries: Luminescence Readout (AID 1920060);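 note: HepG2 cells carrying hPXR luciferase reporter stimulated with rifampicin at 2 µM; 0% is about no effect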
Sequence of Nuclear receptor subfamily 1 group I member 2 (Homo sapiens) (O75469 whole entry, looked up): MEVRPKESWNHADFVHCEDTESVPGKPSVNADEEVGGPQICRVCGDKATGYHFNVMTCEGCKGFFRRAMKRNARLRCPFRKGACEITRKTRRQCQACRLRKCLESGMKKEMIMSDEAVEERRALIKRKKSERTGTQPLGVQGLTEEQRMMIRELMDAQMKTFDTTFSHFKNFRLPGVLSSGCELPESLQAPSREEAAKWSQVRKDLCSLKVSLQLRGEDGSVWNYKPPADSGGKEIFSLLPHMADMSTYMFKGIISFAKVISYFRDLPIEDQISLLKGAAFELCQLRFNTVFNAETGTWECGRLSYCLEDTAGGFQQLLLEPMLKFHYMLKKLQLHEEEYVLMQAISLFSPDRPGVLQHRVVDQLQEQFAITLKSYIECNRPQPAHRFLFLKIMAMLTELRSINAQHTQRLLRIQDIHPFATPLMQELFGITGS
Summary of the method: (§3)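 hPXR-Luc HepG2 cells exposed 24 h at 37 C to compounds with 2 uM rifampicin in antagonist mode; luciferase luminescence measured by ONE-Glo, with CellTiter-Fluor viability read beforehand.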

[13] = Dual reporter qHTS for antagonist of Pregnane X Receptor (hPXR) against the NCATS DSHEA and TCM libraries: Fluorescence Readout (AID 1920061); note: 0% is about no effect
Summary of the method: as §3

[14] = molecular target: Cytochrome P450 2C9 (Homo sapiens) (UniProt P11712); test: qHTS for inhibitors of CYP2C9 against the NCATS DSHEA and TCM libraries (AID 1919973); note: potency is the fitted concentration of half-maximal effect
Sequence of Cytochrome P450 2C9 (Homo sapiens) (P11712 whole entry, looked up): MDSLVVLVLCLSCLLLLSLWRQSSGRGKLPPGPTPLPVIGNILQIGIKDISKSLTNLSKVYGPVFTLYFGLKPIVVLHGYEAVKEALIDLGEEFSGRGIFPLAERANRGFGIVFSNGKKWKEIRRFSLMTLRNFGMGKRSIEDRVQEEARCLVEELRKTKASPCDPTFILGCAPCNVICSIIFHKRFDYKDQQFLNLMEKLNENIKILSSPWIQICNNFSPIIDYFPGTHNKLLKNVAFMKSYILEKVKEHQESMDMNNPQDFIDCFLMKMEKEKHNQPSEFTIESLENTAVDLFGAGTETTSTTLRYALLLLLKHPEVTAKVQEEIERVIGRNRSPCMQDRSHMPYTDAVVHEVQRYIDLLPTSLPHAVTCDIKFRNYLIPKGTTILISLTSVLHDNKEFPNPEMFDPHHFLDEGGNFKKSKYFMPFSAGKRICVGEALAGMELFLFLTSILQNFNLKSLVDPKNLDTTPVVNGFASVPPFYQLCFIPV
Summary of the method: as §2

[15] = molecular target: Nuclear receptor subfamily 1 group I member 2 (Homo sapiens) (UniProt O75469); test: Dual reporter qHTS for agonist of Pregnane X Receptor (hPXR) against the NCATS DSHEA and TCM libraries: Luminescence readout (AID 1920059); note: potency is the fitted concentration of half-maximal effect
Summary of the method: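 Luminescent PXR reporter read (ONE-Glo) after a CellTiter-Fluor viability read, following 24 h, 37C treatment of HepG2 cells stably carrying hPXR-Luc.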

[16] = molecular target: Cytochrome P450 3A4 (Homo sapiens) (UniProt P08684); test: qHTS for inhibitors of CYP3A4 against the NCATS DSHEA and TCM libraries (AID 1919971);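 note: % is set by controls: 0 for no effect and ±100 for the full control effect; inhibition lowers luminescence from luciferin made by CYP3A4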
Sequence of Cytochrome P450 3A4 (Homo sapiens) (P08684 whole entry, looked up): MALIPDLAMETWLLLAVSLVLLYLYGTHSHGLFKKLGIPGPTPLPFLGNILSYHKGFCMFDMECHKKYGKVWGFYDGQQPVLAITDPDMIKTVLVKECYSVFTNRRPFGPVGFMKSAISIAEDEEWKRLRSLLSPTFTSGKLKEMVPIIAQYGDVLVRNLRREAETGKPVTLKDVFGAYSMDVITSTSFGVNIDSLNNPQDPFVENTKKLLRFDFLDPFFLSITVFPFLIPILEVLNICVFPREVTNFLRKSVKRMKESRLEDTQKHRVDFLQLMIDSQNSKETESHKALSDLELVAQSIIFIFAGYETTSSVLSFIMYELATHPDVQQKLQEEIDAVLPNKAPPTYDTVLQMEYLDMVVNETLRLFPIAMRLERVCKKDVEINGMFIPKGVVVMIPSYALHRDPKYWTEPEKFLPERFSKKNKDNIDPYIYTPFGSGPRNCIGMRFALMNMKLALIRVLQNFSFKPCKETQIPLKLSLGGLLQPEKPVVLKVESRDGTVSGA
Summary of the method: as §2

[17] = molecular target: Cytochrome P450 2D6 (Homo sapiens) (UniProt P10635); test: qHTS for inhibitors of CYP2D6 against the NCATS DSHEA and TCM libraries (AID 1919972); note: % is set by controls: 0 for no effect and ±100 for the full control effect
Sequence of Cytochrome P450 2D6 (Homo sapiens) (P10635 whole entry, looked up): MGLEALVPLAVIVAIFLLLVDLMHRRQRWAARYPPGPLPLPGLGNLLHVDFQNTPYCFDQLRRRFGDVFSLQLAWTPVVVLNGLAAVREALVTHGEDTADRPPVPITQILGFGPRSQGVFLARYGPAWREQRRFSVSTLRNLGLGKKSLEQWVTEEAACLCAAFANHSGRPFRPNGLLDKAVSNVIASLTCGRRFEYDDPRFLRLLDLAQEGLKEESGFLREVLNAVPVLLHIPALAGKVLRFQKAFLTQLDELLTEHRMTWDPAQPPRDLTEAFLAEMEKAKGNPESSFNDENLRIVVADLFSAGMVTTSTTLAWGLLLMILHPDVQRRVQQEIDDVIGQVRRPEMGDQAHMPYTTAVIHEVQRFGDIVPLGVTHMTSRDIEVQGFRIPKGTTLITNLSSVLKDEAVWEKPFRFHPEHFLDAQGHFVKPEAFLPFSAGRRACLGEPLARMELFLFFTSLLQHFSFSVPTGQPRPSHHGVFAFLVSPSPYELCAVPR
Summary of the method: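 Steps: enzyme plus luciferin substrate dispensed; test substances pinned; 15 min RT; 1x NADPH regenerating solution added, 30–45 min RT protected from light; detection reagent, 30 min RT; luminescence measured. Minus-enzyme wells as background.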

[18] = qHTS drug screen for cell cycle checkpoint inhibitors in PARPi-resistant BRCA-mutant ovarian cancer cell lines. (AID 1963452; calls by dose curve); conditions: PEO1/OlaR viability, CellTiter-Glo luminescence, 96 h, stronger effect = lower value
Summary of the method: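 PEO1, PEO4 and PEO1/OlaR ovarian cancer cells, 600 per well, exposed 96 h at 37C to a dilution series. Viability read by CellTiter-Glo luminescence, normalized to DMSO and empty wells; activity summarized as Z-AUC.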

[19] = measured here: PEO1 parental Z-AUC

C=C1CC[C@H](O)CC1=C/C=C1\CCC[C@]2(C)[C@@H]([C@H](C)/C=C/[C@H](C)C(C)C)CC[C@@H]12
inactive: Potency [1] | outcome [2] | outcome [3] | Potency [4] | Potency [5] | outcome [6] | outcome [8] | Potency [9] | max response [10] -0.883% | outcome [11] | outcome [12] | outcome [13]
active: Potency [7] 12.6 µM

Cc1cc(O)c2c(c1)O[C@@]1(C)CC[C@H]3C(C)(C)CCCC34CO[C@@H]2[C@H]41 (some centres undefined)
inactive: Potency [4]

O=C(O)c1cc(N=Nc2ccc(O)c(C(=O)O)c2)ccc1O
inactive: Potency [4]

CC/C=C\C/C=C\C/C=C\CCCCCCCC(=O)O
inactive: Potency [1] | outcome [2] | outcome [3] | outcome [8] | Potency [9] | max response [10] -1.87% | outcome [11] | Potency [15] | outcome [12] | outcome [13]
active: Potency [14] 7.94 µM

COC1=C(OC)C(=O)C(C/C=C(\C)CC/C=C(\C)CC/C=C(\C)CC/C=C(\C)CC/C=C(\C)CC/C=C(\C)CC/C=C(\C)CC/C=C(\C)CC/C=C(\C)CCC=C(C)C)=C(C)C1=O
inactive: Potency [1] | outcome [2] | outcome [3] | Potency [5] | outcome [16] | outcome [17] | Potency [14] | Potency [7] | outcome [8] | max response [10] 5.89% | outcome [11] | Potency [15] | outcome [12] | outcome [13] | Z-AUC [18] -0.238
0.209: Z-AUC ([18]; measured here: PEO4 Z-AUC)
-0.0279: Z-AUC [18, 19]

C[C@@H]1C[C@H]2[C@@H]3C[C@H](F)C4=CC(=O)C=C[C@]4(C)[C@@]3(Cl)[C@@H](O)C[C@]2(C)[C@H]1C(=O)COC(=O)C(C)(C)C
inactive: Potency [4]

CC[C@H](CC[C@@H](C)[C@H]1CC[C@H]2[C@@H]3CC=C4C[C@@H](O)CC[C@]4(C)[C@H]3CC[C@]12C)C(C)C
0.643: Z-AUC [18, 19]
0.776: Z-AUC ([18]; measured here: PEO4 Z-AUC)
inactive: outcome [2] | outcome [3] | Potency [4] | Potency [5] | outcome [8] | max response [10] -1.45% | outcome [11] | Potency [15] | outcome [12] | outcome [13] | Z-AUC [18] 0.987

CCCC(=O)Nc1c(I)cc(I)c(CC(CC)C(=O)O)c1I (centres undefined)
inactive: Potency [4]

Oc1ccc(/C=C/c2cc(O)cc(O)c2)cc1
inactive: outcome [2] | outcome [3] | Potency [4] | Potency [5] | outcome [17] | outcome [8] | max response [10] -1.38% | outcome [11] | outcome [12] | outcome [13] | Z-AUC [18] 0.778
1.04: Z-AUC [18, 19]
0.679: Z-AUC ([18]; measured here: PEO4 Z-AUC)
active: Potency [1] 31.6 µM | Potency [15] 31.6 µM

CCOC(=O)c1c[nH]c2cc(OCC(C)C)c(OCC(C)C)cc2c1=O
inactive: Potency [4]

CCCCCCCCCCCC(=O)OCC(O)CO (centres undefined)
inactive: Potency [1] | outcome [2] | outcome [3] | Potency [4] | outcome [16] | outcome [17] | Potency [14] | outcome [8] | max response [10] 2.27% | outcome [11] | Potency [15] | outcome [12] | outcome [13]

FC(F)(F)C(F)(F)C(F)(F)C(F)(F)C(F)(F)F
inactive: Potency [4]

CC(C)=CCC/C(C)=C/C=C/C(C)=C/C=C/C(C)=C/C=C/C=C(C)/C=C/C=C(C)/C=C/C=C(\C)CCC=C(C)C
inactive: Potency [1] | outcome [2] | outcome [3] | Potency [4] | Potency [5] | outcome [16] | outcome [17] | Potency [14] | Potency [7] | outcome [8] | Potency [9] | max response [10] 0.511% | outcome [11] | Potency [15] | outcome [12] | outcome [13]

CC/C=C\C/C=C\C/C=C\C/C=C\C/C=C\CCCC(=O)O
inactive: outcome [2] | outcome [3] | Potency [4] | outcome [16] | outcome [17] | Potency [14] | Potency [7] | outcome [8] | Potency [9] | max response [10] 0.593% | outcome [11] | Potency [15] | outcome [12] | outcome [13]

Cc1ccc(S(=O)(=O)O)cc1C
inactive: Potency [4]
